The full data set covers some 8,800 targets. This sample favours those with a hit. About 0.5% of all pairs of compound and target were hits. Values without a mark were called inactive.

UniProt P27708, sequence (P27708 whole entry, looked up): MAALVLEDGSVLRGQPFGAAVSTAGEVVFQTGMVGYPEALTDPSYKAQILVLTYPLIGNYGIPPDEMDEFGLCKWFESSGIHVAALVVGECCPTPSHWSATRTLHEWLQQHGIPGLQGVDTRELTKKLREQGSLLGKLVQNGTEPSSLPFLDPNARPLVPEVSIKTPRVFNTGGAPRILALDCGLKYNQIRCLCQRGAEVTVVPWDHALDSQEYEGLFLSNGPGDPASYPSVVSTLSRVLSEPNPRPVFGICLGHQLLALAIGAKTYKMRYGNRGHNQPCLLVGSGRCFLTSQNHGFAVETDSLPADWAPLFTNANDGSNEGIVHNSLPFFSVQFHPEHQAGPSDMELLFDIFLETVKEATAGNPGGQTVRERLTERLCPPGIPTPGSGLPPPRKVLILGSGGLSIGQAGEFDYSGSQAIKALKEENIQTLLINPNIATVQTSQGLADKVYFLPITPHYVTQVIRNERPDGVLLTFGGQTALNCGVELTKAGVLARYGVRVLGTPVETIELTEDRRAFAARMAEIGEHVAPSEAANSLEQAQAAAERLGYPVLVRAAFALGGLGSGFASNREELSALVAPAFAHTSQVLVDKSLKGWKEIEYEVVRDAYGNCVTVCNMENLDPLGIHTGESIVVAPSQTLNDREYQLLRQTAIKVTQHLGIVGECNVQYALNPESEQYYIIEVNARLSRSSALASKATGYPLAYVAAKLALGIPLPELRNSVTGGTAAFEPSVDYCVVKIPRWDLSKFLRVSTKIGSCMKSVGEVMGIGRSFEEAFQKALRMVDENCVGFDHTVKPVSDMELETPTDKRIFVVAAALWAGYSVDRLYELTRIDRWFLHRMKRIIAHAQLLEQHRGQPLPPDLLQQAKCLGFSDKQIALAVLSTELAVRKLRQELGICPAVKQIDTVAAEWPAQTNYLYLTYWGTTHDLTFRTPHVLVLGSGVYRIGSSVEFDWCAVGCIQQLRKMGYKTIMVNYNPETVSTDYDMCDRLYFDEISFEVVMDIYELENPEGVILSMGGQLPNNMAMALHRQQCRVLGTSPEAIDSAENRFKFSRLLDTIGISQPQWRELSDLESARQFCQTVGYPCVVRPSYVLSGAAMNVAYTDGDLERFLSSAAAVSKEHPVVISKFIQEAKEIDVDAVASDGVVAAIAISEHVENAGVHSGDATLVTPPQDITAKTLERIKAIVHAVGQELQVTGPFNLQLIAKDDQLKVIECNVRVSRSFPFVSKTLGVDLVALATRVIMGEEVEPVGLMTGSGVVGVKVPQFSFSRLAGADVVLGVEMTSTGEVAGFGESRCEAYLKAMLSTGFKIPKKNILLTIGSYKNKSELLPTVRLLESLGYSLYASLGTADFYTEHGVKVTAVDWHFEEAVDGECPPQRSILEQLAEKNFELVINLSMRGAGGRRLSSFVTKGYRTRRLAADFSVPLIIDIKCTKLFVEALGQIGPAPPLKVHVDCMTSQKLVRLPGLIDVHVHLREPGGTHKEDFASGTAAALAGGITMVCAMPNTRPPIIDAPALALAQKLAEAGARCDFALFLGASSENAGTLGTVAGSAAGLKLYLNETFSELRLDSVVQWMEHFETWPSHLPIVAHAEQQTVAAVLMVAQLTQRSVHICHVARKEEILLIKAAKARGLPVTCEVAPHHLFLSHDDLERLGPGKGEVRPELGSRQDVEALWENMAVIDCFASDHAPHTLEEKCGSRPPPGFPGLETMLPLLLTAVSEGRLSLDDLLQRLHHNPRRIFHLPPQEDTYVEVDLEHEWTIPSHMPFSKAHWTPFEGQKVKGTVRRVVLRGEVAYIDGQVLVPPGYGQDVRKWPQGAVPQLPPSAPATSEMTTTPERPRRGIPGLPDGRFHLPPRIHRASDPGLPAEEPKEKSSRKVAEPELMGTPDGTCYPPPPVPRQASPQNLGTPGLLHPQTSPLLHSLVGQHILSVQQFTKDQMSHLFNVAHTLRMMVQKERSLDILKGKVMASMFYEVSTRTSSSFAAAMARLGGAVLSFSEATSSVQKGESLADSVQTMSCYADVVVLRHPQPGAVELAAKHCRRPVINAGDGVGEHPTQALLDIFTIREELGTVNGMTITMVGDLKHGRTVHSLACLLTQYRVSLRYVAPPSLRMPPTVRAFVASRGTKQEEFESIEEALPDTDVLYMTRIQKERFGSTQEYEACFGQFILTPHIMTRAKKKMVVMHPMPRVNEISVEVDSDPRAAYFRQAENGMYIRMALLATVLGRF
UniProt O75081, sequence (O75081 whole entry, looked up): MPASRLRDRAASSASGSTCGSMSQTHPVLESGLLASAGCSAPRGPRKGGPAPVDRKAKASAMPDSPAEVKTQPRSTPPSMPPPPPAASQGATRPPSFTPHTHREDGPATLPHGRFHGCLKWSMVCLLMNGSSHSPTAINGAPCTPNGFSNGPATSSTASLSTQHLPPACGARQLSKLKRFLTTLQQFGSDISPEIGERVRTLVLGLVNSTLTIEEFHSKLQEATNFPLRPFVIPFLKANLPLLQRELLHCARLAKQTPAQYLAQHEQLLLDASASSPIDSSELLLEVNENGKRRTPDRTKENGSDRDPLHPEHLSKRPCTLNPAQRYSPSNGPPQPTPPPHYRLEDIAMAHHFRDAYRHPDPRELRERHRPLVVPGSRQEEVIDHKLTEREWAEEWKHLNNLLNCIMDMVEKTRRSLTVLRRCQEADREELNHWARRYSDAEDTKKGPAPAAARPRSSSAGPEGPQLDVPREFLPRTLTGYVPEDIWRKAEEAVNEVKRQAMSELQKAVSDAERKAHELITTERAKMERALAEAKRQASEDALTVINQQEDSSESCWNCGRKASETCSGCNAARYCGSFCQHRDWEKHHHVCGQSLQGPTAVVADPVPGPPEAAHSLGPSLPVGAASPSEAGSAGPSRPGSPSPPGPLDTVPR
UniProt Q9ULG6, sequence (Q9ULG6 whole entry, looked up): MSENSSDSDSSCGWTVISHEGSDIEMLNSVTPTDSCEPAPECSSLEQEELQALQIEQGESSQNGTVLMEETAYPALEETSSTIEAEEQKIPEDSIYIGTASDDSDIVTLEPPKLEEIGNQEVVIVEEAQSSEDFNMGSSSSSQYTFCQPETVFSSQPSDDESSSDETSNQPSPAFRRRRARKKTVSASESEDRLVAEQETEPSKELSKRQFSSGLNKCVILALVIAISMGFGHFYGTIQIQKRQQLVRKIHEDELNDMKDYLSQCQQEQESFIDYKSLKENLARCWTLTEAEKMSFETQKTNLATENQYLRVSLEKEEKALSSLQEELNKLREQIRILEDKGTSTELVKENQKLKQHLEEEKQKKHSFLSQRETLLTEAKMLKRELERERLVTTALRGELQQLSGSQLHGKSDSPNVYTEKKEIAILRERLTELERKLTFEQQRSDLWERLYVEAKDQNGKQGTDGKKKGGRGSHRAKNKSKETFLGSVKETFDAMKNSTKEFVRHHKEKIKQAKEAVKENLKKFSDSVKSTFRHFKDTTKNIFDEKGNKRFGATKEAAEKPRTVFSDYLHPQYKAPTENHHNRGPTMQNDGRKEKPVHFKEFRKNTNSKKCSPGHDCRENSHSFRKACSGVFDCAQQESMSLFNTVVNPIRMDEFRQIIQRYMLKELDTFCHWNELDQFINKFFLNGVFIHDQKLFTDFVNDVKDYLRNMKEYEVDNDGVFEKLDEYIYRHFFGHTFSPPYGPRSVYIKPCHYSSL
UniProt Q86WR0, sequence (Q86WR0 whole entry, looked up): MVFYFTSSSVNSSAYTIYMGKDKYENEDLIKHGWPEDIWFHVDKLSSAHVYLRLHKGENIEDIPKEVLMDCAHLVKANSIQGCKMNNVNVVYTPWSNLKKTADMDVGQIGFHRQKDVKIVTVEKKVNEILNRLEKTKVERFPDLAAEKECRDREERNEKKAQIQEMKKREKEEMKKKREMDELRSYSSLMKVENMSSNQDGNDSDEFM
UniProt Q9Y2V0, sequence (Q9Y2V0 whole entry, looked up): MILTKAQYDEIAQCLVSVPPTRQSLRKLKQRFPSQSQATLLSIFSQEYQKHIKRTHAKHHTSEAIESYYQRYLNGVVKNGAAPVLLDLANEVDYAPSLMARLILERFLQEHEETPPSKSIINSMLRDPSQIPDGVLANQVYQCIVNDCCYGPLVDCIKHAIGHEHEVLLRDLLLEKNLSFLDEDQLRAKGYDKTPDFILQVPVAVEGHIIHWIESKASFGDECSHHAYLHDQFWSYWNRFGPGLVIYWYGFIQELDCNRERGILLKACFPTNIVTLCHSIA
UniProt Q13555, sequence (Q13555 whole entry, looked up): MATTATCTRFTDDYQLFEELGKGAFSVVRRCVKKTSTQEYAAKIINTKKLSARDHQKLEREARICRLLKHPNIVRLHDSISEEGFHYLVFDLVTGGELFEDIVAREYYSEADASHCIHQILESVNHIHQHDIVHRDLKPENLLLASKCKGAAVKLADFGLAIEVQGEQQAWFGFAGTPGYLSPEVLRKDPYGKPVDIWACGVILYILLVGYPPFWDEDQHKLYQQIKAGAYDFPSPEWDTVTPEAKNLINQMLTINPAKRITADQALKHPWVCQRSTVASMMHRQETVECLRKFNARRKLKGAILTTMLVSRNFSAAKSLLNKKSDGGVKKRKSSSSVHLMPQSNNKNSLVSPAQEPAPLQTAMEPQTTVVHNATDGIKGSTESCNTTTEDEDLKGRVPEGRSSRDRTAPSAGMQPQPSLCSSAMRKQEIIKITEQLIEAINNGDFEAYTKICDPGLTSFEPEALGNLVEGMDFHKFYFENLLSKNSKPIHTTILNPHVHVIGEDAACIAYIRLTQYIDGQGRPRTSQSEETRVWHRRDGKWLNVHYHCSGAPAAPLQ
UniProt Q12981, sequence (Q12981 whole entry, looked up): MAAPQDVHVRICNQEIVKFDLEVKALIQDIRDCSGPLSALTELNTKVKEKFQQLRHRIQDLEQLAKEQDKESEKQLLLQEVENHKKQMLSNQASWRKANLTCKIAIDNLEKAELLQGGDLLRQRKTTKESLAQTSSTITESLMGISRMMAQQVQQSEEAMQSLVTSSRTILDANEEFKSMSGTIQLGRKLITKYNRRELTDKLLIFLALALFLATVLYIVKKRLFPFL

Compound in this assay: COc1cc2nc(-c3cc(F)ccc3O)nc(N[C@@H]3CNC[C@H]3C(C)(C)O)c2cc1OC
Description: log2 fold change, soluble protein after heating vs DMSO (PISA); higher = thermal stabilisation; K562 lysate, 10 uM; active = over 0.2 and 3.5 SD of the protein, either way, in both replicates (recomputed). The method, boiled down:
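Pellets of K562 cells were dounce-homogenised in PBS pH 7.4 with 1 mM MgCl2, and the crude extract was held at 1 mg/mL protein for a 30 min treatment with 10 μM compound. Aliquots were heated for 3 min over 48°C-58°C and pooled before NP-40 was added to 0.5% at 4°C. The supernatant from 21,000xg for 90 min was quantified by TMTpro 16plex LC-MS/MS with channel sums equalised. Values are reported from duplicates as log-two fold change in thermal stability relative to solvent controls.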
Turning to CARD9 (UniProt Q9H257), the log2 fold change was 0.009.

Consider ATG13 isoform 2 (UniProt O75143), for which the log2 fold change was 0.017.

With CCDC25 (UniProt Q86WR0), the log2 fold change was -0.005.

Consider CCPG1 isoform 5 (UniProt Q9ULG6), for which the log2 fold change is 0.303 (active).

Turning to BRAF (UniProt P15056), the log2 fold change was -0.019.

As to CALB2 (UniProt P22676), the log2 fold change was -0.01.

As to CES2 isoform 4 (UniProt O00748), the log2 fold change is -0.002.

Turning to CCDC47 (UniProt Q96A33), the log2 fold change is -0.035.

CCNB2 (UniProt O95067): the log2 fold change was 0.031.

In the case of ATP2B4 (UniProt P23634), the log2 fold change was 0.009.

For CDKN1C (UniProt P49918), the log2 fold change is 0.046.

For ATAD3B (UniProt Q5T9A4), the log2 fold change was -0.008.

As for CEP76 (UniProt Q8TAP6), the log2 fold change was 0.

CDK13 (UniProt Q14004): the log2 fold change is 0.078.

For the target C2CD5 isoform 3 (UniProt Q86YS7), the log2 fold change is 0.016.

Regarding CDAN1 (UniProt Q8IWY9), the log2 fold change was -0.022.

ATRIP (UniProt Q8WXE1): the log2 fold change was 0.03.

In the case of CAMK2G isoform 8 (UniProt Q13555), the log2 fold change was 0.144.

For the target CDC16 (UniProt Q13042), the log2 fold change is -0.037.

For the target CDC7 (UniProt O00311), the log2 fold change was -0.04.

Take BNIP1 (UniProt Q12981): the log2 fold change is 0.004.

Turning to CAD (UniProt P27708), the log2 fold change was -0.015.

Turning to CFDP1 (UniProt Q9UEE9), the log2 fold change is 0.015.

As for C15orf41 (UniProt Q9Y2V0), the log2 fold change is 0.09.

On to CDC123 (UniProt O75794), for which the log2 fold change is -0.023.

Take BMS1 (UniProt Q14692): the log2 fold change was -0.01.

In the case of CCNA2 (UniProt P20248), the log2 fold change was 0.176.

For the target ATE1 isoform 2 (UniProt O95260), the log2 fold change is 0.004.

On to BPHL (UniProt Q86WA6), for which the log2 fold change is -0.028.

For ATR (UniProt Q13535), the log2 fold change was 0.077.

Take BORCS5 (UniProt Q969J3): the log2 fold change was 0.01.

CCNYL1 (UniProt Q8N7R7): the log2 fold change was 0.032.

Take CBFA2T3 (UniProt O75081): the log2 fold change was -0.042.

As to ATG7 (UniProt O95352), the log2 fold change is -0.008.

In the case of CAMKK2 (UniProt Q96RR4), the log2 fold change was 0.019.

As for C19orf54 (UniProt Q5BKX5), the log2 fold change was 0.069.

For ATXN2 (UniProt Q99700), the log2 fold change was 0.011.

Take CASP3 (UniProt P42574): the log2 fold change was 0.001.

Consider CAMKK1 isoform 2 (UniProt Q8N5S9), for which the log2 fold change was -0.048.

Source of the values: the supplement of paper PMC10849652.
